From PubChem BioAssay

Assay: Wnt pathway potentiators raising nuclear beta-catenin – imaging, WNT3A-conditioned medium, mouse C2C12, NPC library, primary screen (AID 1117326); note: reference of the scale not given here
Details: stimulation, at 2 µM, stronger effect = higher value
`Cc1cc(=O)[nH]c(=S)[nH]1` gave a nuclear beta-catenin stimulation of -0.4%. With `COc1cccc(OC)c1C(=O)N[C@@H]1C(=O)N2[C@@H]1SC(C)(C)[C@@H]2C(=O)O` the nuclear beta-catenin stimulation was -1.1%. In the case of `O=C1c2cccc(O)c2C(=O)c2c(O)cccc21`, the nuclear beta-catenin stimulation is reported as 8.2%. `CC(=O)N(O)CCCCCNC(=O)CCC(=O)N(O)CCCCCNC(=O)CCC(=O)N(O)CCCCCN` gave a nuclear beta-catenin stimulation of -1.8%. `CC1(C)O[C@@H]2C[C@H]3[C@@H]4C[C@H](F)C5=CC(=O)CC[C@]5(C)[C@H]4[C@@H](O)C[C@]3(C)[C@]2(C(=O)CO)O1` gave a nuclear beta-catenin stimulation of 4%. Work on `COc1cc(NS(=O)(=O)c2ccc(N)cc2)ncn1` yielded a nuclear beta-catenin stimulation of 3.5%. In the case of `Cc1onc(-c2ccccc2)c1C(=O)N[C@@H]1C(=O)N2[C@@H]1SC(C)(C)[C@@H]2C(=O)O`, the nuclear beta-catenin stimulation is reported as 0.5%. `CCCCOc1ccc(CC(=O)NO)cc1` gave a nuclear beta-catenin stimulation of 0.3%. `CCC(=O)O[C@H]1[C@H](O[C@@H]2[C@@H](C)[C@H](O[C@H]3C[C@@](C)(OC)[C@@H](O)[C@H](C)O3)[C@@H](C)C(=O)O[C@H](CC)[C@@](C)(O)[C@H](O)[C@@H](C)C(=O)[C@H](C)C[C@@]2(C)O)O[C@H](C)C[C@@H]1N(C)C` gave a nuclear beta-catenin stimulation of -0.8%. `CC(=O)Nc1ccc(OCC(O)CNC(C)C)cc1` (configuration not stated) showed a nuclear beta-catenin stimulation of 1.7%. In the case of `Cc1c(N(C)CS(=O)(=O)O)c(=O)n(-c2ccccc2)n1C`, the nuclear beta-catenin stimulation is reported as 0.9%. With `CC(=O)Nc1ccccc1` the nuclear beta-catenin stimulation was 1.4%. `O=C(CCCCC(=O)Nc1c(I)cc(I)c(C(=O)O)c1I)Nc1c(I)cc(I)c(C(=O)O)c1I` gave a nuclear beta-catenin stimulation of 3.3%. For `O=C(O)c1ccccc1C(=O)Nc1ccc(S(=O)(=O)Nc2nccs2)cc1`, the nuclear beta-catenin stimulation was 0.7%. In the case of `Cc1c(NC(C)C)c(=O)n(-c2ccccc2)n1C`, the nuclear beta-catenin stimulation is reported as 7%. Work on `CC[C@]12CCCN3CCc4c(n(c5ccccc45)[C@@](O)(C(=O)OC)C1)[C@@H]32` yielded a nuclear beta-catenin stimulation of -0.6%. Work on `Cc1cc(C)cc(OCC2CNC(=O)O2)c1` (configuration not stated) yielded a nuclear beta-catenin stimulation of 0.2%.
